Laboratory results from PubChem BioAssay (NCI).
The panel holds about 83,000 compounds, 20% with a hit somewhere; the sample as a whole holds those more often.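 Method: cells in 96-well plates; compound added at one concentration; 48 h incubation; percent growth measured; values under 10 scored active.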 Values without a mark were called inactive. Activity calls are given as the source filed them.

Legend:
Assay in all cases: NCI-60 one-dose screen, 48 h (100 = growth as untreated, 0 = no growth, -100 = all killed)
Settings in all cases: 10 µM unless noted
SR leukemia = tested on: SR leukemia
RPMI-8226 leukemia = tested on: RPMI-8226 leukemia
OVCAR-8 ovarian = tested on: OVCAR-8 ovarian
OVCAR-5 ovarian = tested on: OVCAR-5 ovarian
OVCAR-4 ovarian = tested on: OVCAR-4 ovarian
SK-OV-3 ovarian = tested on: SK-OV-3 ovarian
IGROV1 ovarian = tested on: IGROV1 ovarian
HS 578T breast = tested on: HS 578T breast
NCI/ADR-RES ovarian = tested on: NCI/ADR-RES ovarian

Row | Compound | growth (SR leukemia) | growth (RPMI-8226 leukemia) | growth (OVCAR-8 ovarian) | growth (OVCAR-5 ovarian) | growth (OVCAR-4 ovarian) | growth (SK-OV-3 ovarian) | growth (IGROV1 ovarian) | growth (HS 578T breast) | growth (NCI/ADR-RES ovarian)
1 | CC(C)[C@H]1c2[nH]c3ccccc3c2C[C@H]2C(=O)N(CCCCCCC(=O)NO)CC(=O)N12 | 33.6% | 58.6% | 60.8% | 81.5% | 99.9% | 95% | 92.9% | 74.2% | 95.3%
2 | O=C(CCCCCCN1CC(=O)N2[C@@H](c3ccccc3Br)c3[nH]c4ccccc4c3C[C@H]2C1=O)NO | 14% | 12% | 34.1% | 50.9% | 88.1% | 75.5% | 48.3% | 59.6% | 83.7%
3 | Cc1ccccc1Nc1nc(SC(C)C)nc(-c2ccccc2)c1C#N | 89.6% | 83.8% | 19.9% | 71.9% | 13.4% | 94.3% | -50.3% (active) | 63.1% | 34.7%
4 | COc1ccc(-c2c(C(N)=O)c(N)n(Cc3nc4ccccc4[nH]3)c(=O)c2C#N)c(OC)c1 | 90.5% | 99% | 97.2% | 110% | 108% | 90.9% | 72% | 99.2% | 102%
5 | O=C(/C=C/c1ccccc1Cl)Nc1ncc(Cc2cc(Cl)ccc2Cl)s1 | 14.3% | 19.7% | 36.9% | 56% | 53.8% | 43.7% | 19.4% | 5.7% (active) | 17.9%
6 | CC(=O)c1cc(C(=O)N2c3ccccc3Sc3ccccc32)n2c1ccc1ccccc12 | 11% | 48.3% | 71.5% | 86.6% | 78.1% | 59.8% | 52.7% | 55.1% | 35.9%
7 | CNC(=O)c1cc(N2CCc3cc(NC(=O)Nc4ccc(N5CCOCC5)c(C(F)(F)F)c4)ccc32)ccn1 | 14.4% | 16% | 23.5% | 57.4% | 41.4% | 80% | 37.3% | -0.517% (active) | 16.8%
8 | CC1(C)CC[C@]23CC[C@]4(C)[C@H](CC[C@@H]5[C@@]6(C)CC[C@H](NCO)C(C)(C)[C@@H]6CC[C@]54C)[C@H]2[C@H]1OC3 | 3.69% (active) | 19.3% | 96.1% | 60.4% | 76.9% | 105% | 64.8% | 90.7% | 82.6%
9 | Clc1ccc2[nH]cc(-c3nn4cc(-c5ccncc5)nc4s3)c2c1 | 28.8% | 53.2% | 10.6% | 98.8% | 43.2% | 15.4% | 44.6% | 31.2% | 2.69% (active)
10 | CNc1sc(S(=O)(=O)NC)nc1S(=O)(=O)c1ccc(C)cc1 | 101% | 99.2% | 102% | 92.2% | 108% | 105% | 95.1% | 103% | 103%
11 | CC(C)(C)c1cc(NC(=O)Nc2ccc(-c3cn4c5c(sc4n3)CCc3cn(CCCN4CCCCC4)cc3-5)cc2)no1 | -14% (active) | -19.5% (active) | -52% (active) | -32.4% (active) | -78.4% (active) | 97% | -78.5% (active) | 38.4% | -43% (active)
12 | CN1CCN(Cc2ccc(/C=N/Nc3ccnc4cc(Cl)ccc34)cc2)CC1 | 2.66% (active) | 46.7% | 80.1% | 102% | 83% | 107% | 69.2% | 89.3% | 87%
13 | Brc1cccc(-c2cc(-c3cnc4c(c3)OCCO4)n[nH]2)c1 | 13.4% | 26.2% | 46.4% | 72.3% | 82.5% | 77.1% | 45% | 76.1% | 10.9%
14 | CN1CCN(Cc2ccc(NC(=O)c3cncc(C#Cc4cnc5ccc(NCCO)nn45)c3)cc2C(F)(F)F)CC1 | 4.47% (active) | -15.2% (active) | 1.73% (active) | 5.23% (active) | -9.76% (active) | -10.5% (active) | -1.21% (active) | -13.3% (active) | 81.1%
15 | O=c1c2cc(-c3ccc(F)cc3F)ccc2n(O)c(=O)n1-c1cccc(C(F)(F)F)c1 | -0.936% (active) | -19.1% (active) | 12% | 42.3% | 31.7% | -14.5% (active) | 21.2% | -0.801% (active) | 3.16% (active)
16 | Fc1cc(F)cc(NNC(=S)c2ccccc2)c1 | 23.2% | 15.6% | 41% | 91.8% | 49.1% | 28.1% | 57.2% | 61.3% | 55.2%
17 | O=C1Nc2ccccc2/C1=C/c1ccc(OCC(=O)c2ccccc2)cc1 | 101% | 95% | 94.8% | 102% | 96.5% | 102% | 102% | 93.9% | 98.2%
18 | COc1cc2cc(Oc3ccc(NC(=O)Nc4ccc(F)c(C(F)(F)F)c4)cc3)c(C)nc2cc1OCCN(C)C | 1.94% (active) | 80.2% | 102% | 137% | 112% | 116% | 101% | 108% | 41.2%
19 | N#Cc1nc(-c2ccccc2)oc1N1CCC(C2(C(F)(F)F)N=N2)CC1 | 85.1% | 97.2% | 97.6% | 109% | 96.4% | 96.2% | 108% | 96.7% | 102%
20 | N#Cc1c(-c2cccs2)c(C#N)c(=O)n(Cc2nc3ccccc3[nH]2)c1N | 92.5% | 95.9% | 95.1% | 116% | 99.6% | 95.4% | 61.7% | 102% | 99.5%
21 | Cc1cc2nc3c4cc(C#N)ccc4n(CCN(C)C)c3nc2cc1C | 0.51% (active) | -17.7% (active) | -33.2% (active) | 6.4% (active) | 0.732% (active) | -4.4% (active) | -1.99% (active) | -15% (active) | 5.29% (active)
22 | Brc1ccc(-c2cc(-c3ccc4c(c3)OCCO4)n[nH]2)s1 | 17.7% | 13.4% | 36% | 58.1% | 71.7% | 55.1% | 34.6% | 51.4% | 6.64% (active)
23 | CCCCSC1=C(Cl)CN(c2ccccc2)C1=O | 71.5% | 78% | 102% | 98.8% | 107% | 105% | 106% | 98.6% | 103%
24 | CN1CCN(Cc2ccc(NC(=O)c3cncc(C#Cc4cnc5ccc(OCCCS(C)(=O)=O)nn45)c3)cc2C(F)(F)F)CC1 | 3.03% (active) | -3.99% (active) | -20.5% (active) | 3.1% (active) | -29.7% (active) | -10.9% (active) | -13.9% (active) | -24.1% (active) | 75%
25 | O=C1Nc2cc(Cl)ccc2/C1=C\c1ccc(OCc2ccccc2)cc1 | 105% | 107% | 100% | 101% | 96.3% | 103% | 91.6% | 96.7% | 104%
26 | CN1CCN(Cc2ccc(NC(=O)c3cncc(C#Cc4cnc5ccc(OCC6COC6)nn45)c3)cc2C(F)(F)F)CC1 | -22.7% (active) | -24.4% (active) | -54.5% (active) | -75.1% (active) | -69.9% (active) | -22.6% (active) | -39% (active) | -37.3% (active) | -34.4% (active)
27 | NC(=S)n1c(=O)n(-c2cccc(C(F)(F)F)c2)c(=O)c2cc(-c3ccc(F)cc3F)ccc21 | 5.69% (active) | -20.8% (active) | 10.9% | 9.62% (active) | 29.9% | -2.63% (active) | 21.2% | -2.09% (active) | 4.95% (active)
28 | CNC(=O)c1cc(-n2ccc3cc(NC(=O)Nc4ccc(N5CCN(C)CC5)c(C(F)(F)F)c4)ccc32)ccn1 | -32.6% (active) | -11.2% (active) | 97.7% | 90% | 84.5% | 105% | 91.9% | 67% | 98%
